# Bioassay records (PubChem BioAssay)
# Gal4-VP16 FLuc = counter-screen for ROR gamma inhibitors: Gal4-VP16 reporter; Drosophila S2 Gal4-VP16 UAS-luciferase, luminescence, 20 h; 310,000 tested, 3.5% active; Potency, µM (series often up to 53.6 µM), without a hit: at the top dose activity, negative = inhibition, actives largely listed as inhibitors;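 also: Gal4-VP16 expression switched on by copper sulfate through the metallothionein promoter; % is scaled to controls: 0 for no effect and ±100 for the full control effect; nearly all actives have a fitted effect of over 50% in size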
# KB-V1 MDR tox = KB-V1 MDR subline cytotoxicity; KB-V1 MDR cells viability, CellTiter-Glo, 72 h; Potency, µM (highest dose often 46.1 µM), usual class: cytotoxic; 400,000 tested, 3.4% active; also: % is scaled to controls: 0 for no effect and ±100 for the full control effect; nearly all actives have a fitted effect of over 60% in size
#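 Drug-selected KB-V1 cells, grown in DMEM lacking phenol red with 10% FBS, receive compound titrations; after three days at 37 degrees C, surviving cell ATP is quantified by CellTiter-Glo luminescence and responses normalized and curve-fitted.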
# RORgamma inh = blocks mouse ROR gamma transcriptional activity. P51450. Drosophila S2 Gal4-RORgamma UAS-luciferase reporter, 20 h. Potency, µM (top dose mostly 53.6 µM), inactives show top-dose activity change, negative = inhibition, usual class: inhibitors. 310,000 tested, 5.4% active; also: % is scaled to controls: 0 for no effect and ±100 for the full control effect; nearly all actives have a fitted effect of over 60% in size
# Target sequence (P51450 whole entry, looked up, the tested form may be a part): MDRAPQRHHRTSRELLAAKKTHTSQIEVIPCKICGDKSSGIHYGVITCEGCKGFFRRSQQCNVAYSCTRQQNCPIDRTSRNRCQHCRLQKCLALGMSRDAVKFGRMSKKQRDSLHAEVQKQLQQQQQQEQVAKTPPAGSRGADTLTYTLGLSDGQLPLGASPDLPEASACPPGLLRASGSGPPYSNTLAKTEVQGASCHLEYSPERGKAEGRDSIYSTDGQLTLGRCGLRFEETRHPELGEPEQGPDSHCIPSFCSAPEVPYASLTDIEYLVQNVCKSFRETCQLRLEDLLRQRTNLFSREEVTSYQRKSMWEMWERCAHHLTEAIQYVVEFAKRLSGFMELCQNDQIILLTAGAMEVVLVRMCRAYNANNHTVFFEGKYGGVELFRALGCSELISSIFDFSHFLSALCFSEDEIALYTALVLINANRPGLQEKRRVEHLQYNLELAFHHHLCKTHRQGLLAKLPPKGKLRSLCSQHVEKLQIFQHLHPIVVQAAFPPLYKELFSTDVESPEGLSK
#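 Compounds are pin-transferred onto Drosophila Schneider cells expressing a copper-inducible Gal4–ROR gamma transactivation domain fusion. After 1 hr, copper sulfate is added to 700 uM final; luciferase is read 20 hr later.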
# SW480 rereplic = induces DNA re-replication in SW480 colon adenocarcinoma cells | SW480 DNA re-replication, Hoechst DNA content imaging, 48 h | Potency, µM (doses to about 46.1 µM), for the others: top-dose re-replication activation, most hits filed as activators | 340,000 tested, 1.8% active | AID 624297; also: % of control where 0% means no effect; nearly all actives have a fitted effect of over 55% in size
#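 First, 250 cells per well were seeded. Next, compound or vehicle (23 nL) was pinned in, plates sat 48 hr at 37 C. Finally Hoechst was added for 40 min before fluorescence scanning.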
# KB-3-1 tox = kills parental KB-3-1 adenocarcinoma cells | KB-3-1 viability, CellTiter-Glo ATP luminescence, 72 h | Potency, µM (top dose mostly 46.1 µM), hits mostly cytotoxic | 400,000 tested, 1.4% active; also: % is scaled to controls: 0 for no effect and ±100 for the full control effect; nearly all actives have a fitted effect of over 60% in size
#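 Cytotoxicity measured as CellTiter-Glo luminescence after 72 h at 37 C. Compound titrations were pinned onto drug-naive KB-3-1 parental adenocarcinoma cells grown in DMEM with 10% FBS, and normalized data fitted to concentration-response curves.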
# MCF10A rereplic = DNA re-replication induction in MCF 10a cells; MCF 10A DNA re-replication, Hoechst nuclear intensity, 48 h; Potency, µM (highest dose often 46.1 µM), for the others: top-dose activity, positive = re-replication, most hits filed as activators; 350,000 tested, 2.9% active; AID 624296; also: % of control where 0% means no effect; nearly all actives have a fitted effect of over 50% in size
# An asterisk follows results filed as active; i = inactive; ? = inconclusive; nt = no result shown; [ ] = remark or other dose. Most compounds without a hit are left out; they make up all but 10% or so of the library. Calls follow the shape of the dose curve; as a rule, active = well fitted curve in the direction sought with a large enough effect; inconclusive = small, poorly fitted or top-dose-only effect, or another doubt; inactive = no such curve, though single readings can be large; an effect the other way counts as inactive or inconclusive. Potency is read from the fitted curve at half-maximal effect.
SMILES,Gal4-VP16 FLuc,KB-V1 MDR tox,RORgamma inh,SW480 rereplic,KB-3-1 tox,MCF10A rereplic
CCN(CC)S(=O)(=O)c1cc(NC(=O)CNc2cccc(S(=O)(=O)N3CCCC3)c2)ccc1C,nt,20.6µM*,nt,-1.6%,2.91µM*,26.1%
Cc1cccc(NC2=NC3(CCCCC3)N=C(N)N2)c1C,0.2%,i,4.8%,-4.5%,i,3.2%
COc1ccc(OC)c(S(=O)(=O)N/N=C\c2ccc3c(c2)OCO3)c1,0.9%,i,30.7%,6.1%,i,7.9%
CCOC(=O)N1CCN(C/C(C)=C/c2ccccc2)CC1,7.9%,14.6µM*,22.6%,-9.4%,i,14.0%
COc1ccc(C2CC(=O)c3cnn(-c4nc(C)cc(C)n4)c3C2)cc1OC (centres undefined),-1.7%,i,-8.2%,-0.8%[9.22 µM],i,-1.4%
O=C(Nc1ccc(NC(=O)c2cccs2)cc1)c1cccs1,8.2%,i,?,-4.3%,i,18.4%
N/C(=N\C(=S)Nc1ccccc1)c1ccccc1,?,i,7.94µM*,12.3%,i,5.1%
CC(=O)OC1(C)C=Cc2ccccc2C1=NS(=O)(=O)c1ccccc1 (centres undefined),nt,i,nt,nt,i,nt
COc1ccc(-c2cnc3c(NC=O)cc(-c4cc(OC)c(OC)c(OC)c4)cn23)cc1OC,nt,23.1µM*,nt,nt,?,nt
CCn1c(=O)c2cc(C(=O)NCCCN3CCN(C)CC3)sc2c2ccccc21,nt,i,nt,nt,i,nt
Cc1ccc(-n2ncc(C(=O)NCc3ccccn3)c2C2CCN(C(=O)OC(C)(C)C)CC2)cc1C,nt,i,nt,nt,i,nt
Cc1ccccc1C(=O)NNC(=O)Nc1ccccc1,-3.9%,nt,-34.1%,nt,nt,nt
COC(=O)C1=NN(C(=O)c2cccc(Br)c2)C(O)(c2ccc(Cl)cc2)C1 (centres undefined),-30.0%,i,-29.1%,?,i,6.9%
COC(=O)CSc1nnc2n(-c3ccc(OC)cc3)c(=O)c3c4c(sc3n12)CCCCC4,1.2%,i,0.0%,0.2%,i,10.3%
CC1(C)CC(=O)c2c(oc3cc4c(cc23)OCO4)C1,-3.6%,nt,?,nt,nt,nt
O=C(Cc1ccccc1)N/N=C/c1cccs1,4.8%,i,-11.1%,-8.5%,i,7.3%
CC(=O)N1CCc2cc(Br)cc(S(=O)(=O)CCC(=O)N3CCN(c4ccccc4Cl)CC3)c21,nt,i,nt,nt,i,nt
O=C(Nc1ccc([N+](=O)[O-])cc1)C(=O)Nc1cccc(C(=O)O)c1,1µM*,?,0.355µM*,-10.1%,?,-6.0%
Cc1ccc(NC(=S)N/N=C/c2ccc(OCCC(C)C)cc2)c(C)c1,3.16µM*,16.4µM*,6.31µM*,-2.3%,i,?
Cc1ccc(-c2cc(C(=O)NC(C)c3ccccc3)c3ccccc3n2)cc1C (centres undefined),nt,i,nt,nt,i,nt
c1coc(-c2nc3n(n2)C2(CCCCC2)[C@@H]2CCCC[C@@H]2N3)c1,nt,i,nt,nt,i,nt
CC(C)N1C(=O)S/C(=C/c2ccc(Sc3nc4ccccc4[nH]3)o2)C1=O,?,23.1µM*,?,?,?,?
CCNC(=O)NC(=O)C(C)OC(=O)c1oc2ccccc2c1CSC1CCCCC1 (centres undefined),-2.4%,13µM*,-9.8%,-3.2%,i,9.8%
COc1ccc(N2CCN(C(=S)Nc3ccccc3)CC2)cc1,?,i,12.6µM*,-3.8%,i,?
COC(=O)c1cccc(NC(=O)c2cc3sccc3n2C)c1,2.0%,9.2µM*,?,-2.1%,i,-7.8%
Cc1c(NC(=O)CSC(=S)N2CCCC2)c(=O)n(-c2ccccc2)n1C,nt,i,nt,-0.6%,i,2.0%
C/C(=N\Nc1ccccn1)c1ccc(N2CCOCC2)cc1,?,i,7.08µM*,-4.4%,i,2.0%
